Assays:
Test in all cases: DAPPL (digital affinity profiling via proximity ligation, sequencing); 10 mM Tris-HCl pH 7.5, 50 mM NaCl, 1 mM DTT, 4% glycerol, room temperature, 30 min; GST-TFs on glutathione beads, 16-mer random dsDNA library, 0.1% formaldehyde crosslink after washing; high values mean tight binding
Conditions in all cases: protein: recombinant; tags: N-terminal GST; dsDNA, one strand shown
FLI1 = target: T1, FLI1 (Homo sapiens, UniProt Q01543 1-452)
T1 sequence: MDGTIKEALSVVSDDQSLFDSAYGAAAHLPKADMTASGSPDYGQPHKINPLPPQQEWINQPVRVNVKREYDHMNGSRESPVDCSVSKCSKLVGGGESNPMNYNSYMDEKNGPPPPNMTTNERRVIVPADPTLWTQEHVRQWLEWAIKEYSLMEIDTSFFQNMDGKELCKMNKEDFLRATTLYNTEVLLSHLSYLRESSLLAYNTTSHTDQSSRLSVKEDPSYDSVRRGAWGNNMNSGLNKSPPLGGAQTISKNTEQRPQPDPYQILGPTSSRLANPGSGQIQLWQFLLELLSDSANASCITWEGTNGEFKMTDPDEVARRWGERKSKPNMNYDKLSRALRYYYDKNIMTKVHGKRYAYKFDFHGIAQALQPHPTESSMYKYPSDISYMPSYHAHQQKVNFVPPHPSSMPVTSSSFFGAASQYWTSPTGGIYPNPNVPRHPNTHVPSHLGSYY
How it was run: (§1)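 Human transcription factors fused to GST were expressed in yeast, captured on glutathione beads, given DNA barcodes and pooled with a GST-only negative control. Pools were incubated with 200 nmole of a 16-mer random double-stranded DNA library in Tris/NaCl/DTT/glycerol buffer at room temperature for 30 min. They were then washed, crosslinked with 0.1% formaldehyde, proximity-ligated (BsaI/T4 ligase, 1 h, 37 °C), PCR-amplified and sequenced on an Illumina NextSeq500. Binding signal is each 6-mer's read frequency for a factor divided by its frequency for the GST control.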

ELK1 = target: T2, ELK1 (Homo sapiens, UniProt P19419 1-428)
T2 sequence: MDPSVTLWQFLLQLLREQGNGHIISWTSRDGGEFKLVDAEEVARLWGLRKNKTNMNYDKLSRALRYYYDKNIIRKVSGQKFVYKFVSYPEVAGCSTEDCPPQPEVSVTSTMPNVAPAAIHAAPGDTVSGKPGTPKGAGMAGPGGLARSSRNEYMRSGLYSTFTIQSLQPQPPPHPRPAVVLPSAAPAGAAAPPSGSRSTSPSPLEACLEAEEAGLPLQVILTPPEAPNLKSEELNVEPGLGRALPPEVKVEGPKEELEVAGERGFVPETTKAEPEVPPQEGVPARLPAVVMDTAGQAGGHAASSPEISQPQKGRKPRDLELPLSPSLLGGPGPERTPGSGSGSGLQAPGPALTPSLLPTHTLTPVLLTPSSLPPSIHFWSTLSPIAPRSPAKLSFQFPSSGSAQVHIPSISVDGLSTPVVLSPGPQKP
How it was run: as §1

GABPA = target: T3, GABPA (Homo sapiens, UniProt Q06546 1-454)
T3 sequence: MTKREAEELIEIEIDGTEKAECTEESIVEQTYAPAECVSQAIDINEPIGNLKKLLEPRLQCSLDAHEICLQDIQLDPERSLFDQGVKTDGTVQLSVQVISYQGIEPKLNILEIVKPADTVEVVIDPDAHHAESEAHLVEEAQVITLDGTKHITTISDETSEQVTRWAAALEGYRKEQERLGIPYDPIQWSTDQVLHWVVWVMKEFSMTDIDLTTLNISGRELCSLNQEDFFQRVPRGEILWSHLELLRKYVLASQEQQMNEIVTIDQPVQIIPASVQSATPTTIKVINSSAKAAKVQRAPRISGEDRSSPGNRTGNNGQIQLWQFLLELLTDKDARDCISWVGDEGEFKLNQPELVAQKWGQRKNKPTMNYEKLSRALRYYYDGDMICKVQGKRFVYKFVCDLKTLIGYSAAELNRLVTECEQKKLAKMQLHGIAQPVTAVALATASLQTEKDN
How it was run: as §1

ERG = target: T4, ERG (Homo sapiens, UniProt P11308 1-479)
T4 sequence: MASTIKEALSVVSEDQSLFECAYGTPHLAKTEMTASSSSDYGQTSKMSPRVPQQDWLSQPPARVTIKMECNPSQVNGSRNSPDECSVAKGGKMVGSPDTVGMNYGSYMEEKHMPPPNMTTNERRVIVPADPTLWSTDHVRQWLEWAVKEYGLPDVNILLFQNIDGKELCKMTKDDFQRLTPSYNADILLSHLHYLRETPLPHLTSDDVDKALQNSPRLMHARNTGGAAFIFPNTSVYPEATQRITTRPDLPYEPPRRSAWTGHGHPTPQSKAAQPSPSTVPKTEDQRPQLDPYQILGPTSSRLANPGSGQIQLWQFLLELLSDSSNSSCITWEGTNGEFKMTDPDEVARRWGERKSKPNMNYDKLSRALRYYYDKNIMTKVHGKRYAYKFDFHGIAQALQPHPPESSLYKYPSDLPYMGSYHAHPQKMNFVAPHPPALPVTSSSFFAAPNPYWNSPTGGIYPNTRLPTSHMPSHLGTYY
How it was run: as §1

ELF1 = ELF1 (Homo sapiens, UniProt P32519 1-619)
How it was run: as §1

EHF = target: T5, EHF (Homo sapiens, UniProt Q9NZC4 1-300)
T5 sequence: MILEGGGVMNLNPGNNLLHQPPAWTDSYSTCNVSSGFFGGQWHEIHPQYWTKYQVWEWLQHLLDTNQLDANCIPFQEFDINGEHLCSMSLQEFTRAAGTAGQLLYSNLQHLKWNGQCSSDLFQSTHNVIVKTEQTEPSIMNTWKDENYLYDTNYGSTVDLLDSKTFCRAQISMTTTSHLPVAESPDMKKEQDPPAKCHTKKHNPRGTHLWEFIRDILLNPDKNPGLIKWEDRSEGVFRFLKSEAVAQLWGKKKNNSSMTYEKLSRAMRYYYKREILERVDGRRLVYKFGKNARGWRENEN
How it was run: as §1

SPI1 = SPI1 (Homo sapiens, UniProt P17947 1-270)
How it was run: as §1

SPIB = SPIB (Homo sapiens, UniProt Q01892 1-262)
How it was run: as §1

ELK3 = target: T6, ELK3 (Homo sapiens, UniProt P41970 1-407)
T6 sequence: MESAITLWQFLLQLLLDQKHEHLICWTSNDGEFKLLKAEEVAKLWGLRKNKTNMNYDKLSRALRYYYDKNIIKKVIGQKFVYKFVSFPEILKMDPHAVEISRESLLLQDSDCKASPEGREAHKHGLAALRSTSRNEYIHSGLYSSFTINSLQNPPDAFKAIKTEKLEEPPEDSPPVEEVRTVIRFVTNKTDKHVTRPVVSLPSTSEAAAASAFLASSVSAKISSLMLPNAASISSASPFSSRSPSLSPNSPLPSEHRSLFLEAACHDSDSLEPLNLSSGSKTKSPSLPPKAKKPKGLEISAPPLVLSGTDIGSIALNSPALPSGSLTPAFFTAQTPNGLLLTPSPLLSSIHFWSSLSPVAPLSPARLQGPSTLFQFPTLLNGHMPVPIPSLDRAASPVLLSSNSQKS
How it was run: as §1

Sequence of SPIB (Q01892 whole entry): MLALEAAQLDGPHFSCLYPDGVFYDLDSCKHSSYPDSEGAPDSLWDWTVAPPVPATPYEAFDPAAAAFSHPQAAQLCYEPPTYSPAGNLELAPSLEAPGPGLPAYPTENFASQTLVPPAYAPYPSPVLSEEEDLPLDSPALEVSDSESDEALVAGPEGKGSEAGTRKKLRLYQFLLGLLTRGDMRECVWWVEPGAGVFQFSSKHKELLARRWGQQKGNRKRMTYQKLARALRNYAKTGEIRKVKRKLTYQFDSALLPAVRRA
Sequence of ELF1 (P32519 whole entry): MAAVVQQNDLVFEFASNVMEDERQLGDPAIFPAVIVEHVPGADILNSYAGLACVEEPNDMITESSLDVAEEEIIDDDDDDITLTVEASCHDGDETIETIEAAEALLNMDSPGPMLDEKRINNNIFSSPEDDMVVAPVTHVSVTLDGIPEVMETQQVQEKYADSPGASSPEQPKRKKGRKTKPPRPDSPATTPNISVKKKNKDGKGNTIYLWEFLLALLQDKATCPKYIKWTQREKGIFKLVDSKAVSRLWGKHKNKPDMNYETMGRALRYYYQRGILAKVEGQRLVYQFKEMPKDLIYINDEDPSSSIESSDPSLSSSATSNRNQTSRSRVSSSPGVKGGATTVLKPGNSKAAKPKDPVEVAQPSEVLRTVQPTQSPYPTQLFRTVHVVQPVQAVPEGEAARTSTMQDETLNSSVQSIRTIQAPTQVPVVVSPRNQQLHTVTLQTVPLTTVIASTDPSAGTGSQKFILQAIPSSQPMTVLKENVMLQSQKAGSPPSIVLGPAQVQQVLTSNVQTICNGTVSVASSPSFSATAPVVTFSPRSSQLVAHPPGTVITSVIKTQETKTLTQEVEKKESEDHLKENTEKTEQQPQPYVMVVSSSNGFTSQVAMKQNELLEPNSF

## ATCCTG
FLI1
  binding signal: 1.38 fold enrichment (6-mer frequency, TF over GST control)
ELK1
  binding signal: 1.43 fold enrichment (6-mer frequency, TF over GST control)
GABPA
  binding signal: 1.34 fold enrichment (6-mer frequency, TF over GST control)
ERG
  binding signal: 1.62 fold enrichment (6-mer frequency, TF over GST control)
ELF1
  binding signal: 1.36 fold enrichment (6-mer frequency, TF over GST control)
EHF
  binding signal: 1.41 fold enrichment (6-mer frequency, TF over GST control)
SPI1
  binding signal: 1.4 fold enrichment (6-mer frequency, TF over GST control)
SPIB
  binding signal: 1.55 fold enrichment (6-mer frequency, TF over GST control)
ELK3
  binding signal: 1.5 fold enrichment (6-mer frequency, TF over GST control)

From PMC7862700, “An all-to-all approach to the identification of sequence-specific readers for epigenetic DNA modifications on cytosine”
